TLR9-MyD88 block: inhibitors of TLR9-MyD88 association in cells, primary screen, cell-based, CHO, BLA complementation, fluorescence | Toll-like receptor 9 (Homo sapiens) + Myeloid differentiation primary response protein … | inhibition, % at 4.98 µM | AID 504734, 2011 | CCF4 FRET ratio | 340,000 tested, 0.21% active;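 active means inhibition above the mean over all tested compounds plus 3 SD, cut at about 21% in these data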
TLR4-MyD88 BLA: inhibitors of TLR4-MyD88 association in cells, primary screen, cell-based, HeLa CL3-4, BLA complementation, FRET ratio; Toll-like receptor 4 (Homo sapiens) + Myeloid differentiation primary response protein …; HeLa CL3-4 TLR4/MyD88 BLA complementation; inhibition, % at 8.4 µM; 200,000 tested, 0.18% active; in the data active means inhibition above about 25%
Rtt109 Vps75: inhibitors of C. albicans Rtt109/Vps75 HAT, primary screen, biochemical, ThioGlo CoA-SH fluorescence, plate reader; Histone acetyltransferase RTT109 (Candida albicans (strain SC5314 / ATCC MYA-2876)), …; purified Rtt109/Vps75, 4 h; inhibition, % at 34.9 µM; 330,000 tested, 0.16% active; AID 540336, 2011;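 active means inhibition of at least 50% in every replicate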
NOD2 RIPK2 PPI: NOD2-RIPK2 binding disruptors in cells, primary screen, fluorescence, CHO cells, BLA complementation; Receptor-interacting serine/threonine-protein kinase 2 (Homo sapiens), O43353; CCF4 ratio; inhibition, % at 4.98 µM; 360,000 tested, 0.38% active; AID 624267, 2012; in the data active means inhibition above about 21%
LANA-H2B inh: blockers of LANA interaction with H2A/H2B – biochemical, FP readout, HTS, primary screen; Protein LANA1 (Human herpesvirus 8 type P (isolate GK18)), Q9QR71; 320,000 tested, 0.6% active; cell-free LANA-H2A/H2B peptide, fluorescence polarization; AID 2629, 2010; inhibition, % (test concentration not listed); in the data active means inhibition mostly above about 10%, no sharp cut-off; inactive means mostly below about 6.7%
HTR2A ag: mouse Htr2a agonists via beta-arrestin recruitment, primary screen, cell-based, luminescence; 5-hydroxytryptamine receptor 2A (Mus musculus), P35363; CHO-K1 mHTR2A beta-arrestin complementation; percent of 30 µM serotonin response; activation, % at 7.6 µM; 360,000 tested, 0.66% active; AID 624169, 2012;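 active means activation above a run cutoff, the mean activation of all tested compounds plus 3 SD, cut at about 14% in these data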
Hits are given with their value; 0 = inactive; - = no result given; + = active, no number; ! = a repeat was not active. Compounds with a hit are over-represented: about 1.8% of the library has one in this group of screens.

SMILES	TLR9-MyD88 block	TLR4-MyD88 BLA	Rtt109 Vps75	NOD2 RIPK2 PPI	LANA-H2B inh	HTR2A ag
COc1ccc(CCC(=O)Nc2c(-c3ccc(N(C)C)cc3)[nH][nH]c2=O)cc1	-	-	-	0	-	16
CCN1C(=O)[C@H]2[C@@H](c3ccc(-c4cccc(Cl)c4)c(OC)c3)N3CCCC[C@@]3(C(=O)OC)[C@H]2C1=O	0	-	0	0	0	0
COc1ccc(/C=C2\SC(=S)N(CC(=O)N(C)C3CCS(=O)(=O)C3)C2=O)cc1 (stereo unspecified)	0	-	0	0	14.1	0
COc1ccc(CC(=O)Nc2cc(F)ccc2F)cc1S(=O)(=O)N1CCOCC1	0	-	-	0	-	0
CCN(CC)c1ccc(SS(=O)(=O)O)cc1	0	0	0	0	35.0!	0
CCOC(=O)CNC(=O)C12CC3CC(C1)CC(c1ccc(C)cc1)(C3)C2	0	0	0	0	0	0
CSc1ncccc1C(=O)N1CCCC(CCC(=O)NCc2ccc(F)c(F)c2)C1 (stereo unspecified)	0	0	0	0	14.3	0
Cc1ccc(-n2c(SCC(=O)NCC3CCCO3)nc3c(c2=O)SCC3)cc1 (stereo unspecified)	0	0	0	0	0	0
O=C(NC1CCCC1)c1nc(-c2ccco2)oc1-c1ccccc1	-	-	-	0	-	0
Cc1nc(C(=O)Nc2ccc(F)cc2)nn1-c1ccc([N+](=O)[O-])cc1	0	0	0	0	12.4	0
O=C1/C(=C/c2ccccc2F)SC(=S)N1CC(=O)N1CCCCC1c1cccnc1 (stereo unspecified)	0	-	0	0	0	0
O=C(OCCN1C(=O)c2cccc3c(N4CCOCC4)ccc(c23)C1=O)c1cccc(Cl)c1	-	0	-	-	37	-
Cc1cc(C)cc(NC(=S)N2CC(C)OC(C)C2)c1 (stereo unspecified)	0	-	0	0	0	0
O=c1cc(CN2CCCCCC2)nc2sccn12	0	0	0	0	+	0
O=C1c2cccc3c(N4CCCCC4)ccc(c23)C(=O)N1CCO	0	0	0	0	49	0
CC(=O)c1sc2nc(-c3cccs3)ccc2c1N	0	0	0	0	0	0
O=C(CN1C(=O)NC2(CCCC2)C1=O)Nc1ccccc1F	0	0	0	0	27	0
CCCCC(CC)COC(=O)CCCCC(=O)OCC(CC)CCCC (stereo unspecified)	0	-	0	0	46.1	0
O=C(O)c1ccc(Cl)c(S(=O)(=O)Nc2cccc(C(=O)Nc3cccc(C(F)(F)F)c3)c2)c1	0	0	0	0	69.6	0
COc1ccc(NC(=O)CC(C)C)c([N+](=O)[O-])c1	0	0	0	0	0	0
COCCCn1c(SCC(=O)c2c(N)n(C3CC3)c(=O)[nH]c2=O)nnc1-c1ccccc1Cl	0	-	-	0	-	0
CC[C@]12c3[nH]c4cc(-c5ccco5)ccc4c3CCN1C(=O)[C@@H](CC(=O)NC/C=C(\C)CCC=C(C)C)C[C@@H]2C(=O)N1CCN(C(=O)c2ccco2)CC1	0	-	0	0	-	0
NC(=O)CSc1ncc(-c2ccc([N+](=O)[O-])cc2)[nH]1	0	0	0	0	0	0
CC(=O)NCCCCCCNC(C)=O	0	0	0	0	31!	0
CCCCn1nnnc1C1(C)CCC(=O)N1Cc1ccco1 (stereo unspecified)	-	-	-	0	-	0
SMILES	TLR9-MyD88 block	TLR4-MyD88 BLA	Rtt109 Vps75	NOD2 RIPK2 PPI	LANA-H2B inh	HTR2A ag
O=C(CNC(=O)c1ccncc1)N/N=C/c1cccc([N+](=O)[O-])c1	0	0	51.5	0	0	0
COc1ccc(-c2cnc3c(NC=O)cc(-c4cccc(NS(C)(=O)=O)c4)cn23)cc1OC	-	-	-	0	-	0
CCOC(=O)c1c(N2C(=O)CC(Sc3ccccc3C(=O)O)C2=O)sc2c1CCCC2 (stereo unspecified)	0	0	88	0	0	0
COc1cccc(NC(=O)C2(C)CCN2C(=O)CCc2ccc(Cl)cc2Cl)c1 (stereo unspecified)	-	-	-	0	-	0
Cc1cc(OCC(=O)OCC(=O)NC2CCCC2)ccc1Cl	0	-	0	0	0	0
CC(=O)N1CCN(c2ncnc3ccccc23)CC1	0	-	58	0	0	0
COc1ccc2c(c1)[n+](=O)c(C(C)=O)c(C)n2[O-]	0	0	0	0	0	0
CCc1ccc(C2=CC(c3cc(Br)ccc3F)n3ncnc3N2)cc1 (stereo unspecified)	29.4	0	0	38.5	0	0
Cc1c(N=Cc2ccc(Cl)o2)c(=O)n(-c2ccccc2)n1C	0	0	0	0	23	0
CCC1=Nc2cc(C(=O)NCCN3CCOCC3)ccc2Sc2ccc(C)cc21	0	-	0	0	5.1	0
Cc1ccc(S(=O)(=O)N2CC3(O)CN(C(=O)OC(C)C)N(C(=O)OC(C)C)CC3(OC(=O)NCc3ccco3)C2)cc1 (stereo unspecified)	0	-	-	0	-	0
O=C(Nc1ccccc1)c1ccccc1NC(=O)c1ccccc1[N+](=O)[O-]	0	-	50.5	0	0	0
COc1ccc(CC(N)c2csc(Nc3cc(NCc4ccco4)ncn3)n2)cc1 (stereo unspecified)	-	-	-	0	-	0
O=C(/C=C/[C@H]1O[C@@H](n2ccc(=O)[nH]c2=O)[C@H](O)[C@@H]1O)NCC1CCCO1 (stereo partly specified)	-	-	-	0	-	0
COCCn1c(SCC(=O)c2c(N)n(C3CC3)c(=O)[nH]c2=O)nnc1-c1ccc(Cl)cc1	0	-	0	0	+	0
O=C(NCC(=O)N(c1cccnc1)C(C(=O)NC1CCCCC1)c1cccnc1)c1ccco1 (stereo unspecified)	0	0	0	0	14	0
COc1ccc(-c2sc3cc(OC)c(OC)cc3c2-c2ccc(O)cc2)cc1	0	-	0	0	+	0
Cc1nonc1OCCNCCNc1ccccc1[N+](=O)[O-]	0	0	0	0	24	0
C[C@]12CC[C@@H]3c4ccc(O)cc4CC[C@H]3[C@@H]1CC[C@@H]2O	0	0	0	0	0	0
